CSC inhib: cancer stem cell inhibition | cancer stem cell-like cells viability, luminescence | AID 2717 | hit rate 1.1% among 300,000 | inhibition, % at 7.5 µM; in the data active = inhibition above about 75%; inconclusive = no clear call, values can overlap the other calls; tested in HMLE shEcad cells
Shn3 3UTR inh: reduces Shn3 3'UTR luciferase signal in osteoblasts; Clone20 osteoblast Shn3 3'UTR firefly luciferase, 24 h; inhibition, % at 12.5 µM; hit rate 0.52% among 360,000; AID 588674;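 active = mean inhibition of at least 75% with every replicate also reaching 75%; inconclusive = mean inhibition at least 75% but some replicate below; inactive = mean inhibition below 75%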;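 also: 0% = median of neutral control wells and 100% = pilot-screen positive control compound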
Beta cell apopt: beta cell apoptosis inhibition. INS-1E cytokine-induced death, ATP luminescence, 48 h; percent of positive-control rescue, neutral wells zero. hit rate 0.8% among 300,000. protection from apoptosis, % (concentration not given with the values);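 active = Every replicate reaches about 75%, or at least half do and their mean reaches it too, limit read from the data; inconclusive = At least half of replicates reach the limit but their mean does not; inactive = Under half of replicates reach the limit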;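 also: 0% = cytokine-treated negative control wells and 100% = positive control rescue; higher means more ATP so stronger rescue from cytokine killing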
PfHsp90 set2: growth inhibition of yeast expressing Plasmodium Hsp90 | S. cerevisiae expressing PfHsp90, BacTiter-Glo ATP, 48 h; yeast lacking PDR1 and PDR3 efflux regulators | inhibition, % at 9.4 µM | hit rate 0.32% among 310,000;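 active = every replicate shows inhibition above about 80%, whatever the replicate mean, limit read from the data; inconclusive = mean inhibition reaches the set limit but some replicate falls short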;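 also: 0% = DMSO neutral controls and 100% = 20 µM radicicol positive controls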
Calb FLC: affects C. albicans growth with fluconazole; C. albicans CaCi-2 (fluconazole-resistant clinical isolate) + fluconazole, Alamar Blue growth, 48 h; growth inhibition, % (concentration not given with the values); hit rate 0.57% among 300,000;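 active = growth inhibition above about 58% in most replicates, limit read from the data, passing the limit was not always enough; inconclusive = exactly half the replicates above a set limit; inactive = most replicates below a set limit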;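 also: all wells also contain fluconazole at 8 µg/ml as a sub-toxic cotreatment; 0% = median of DMSO wells and 100% = median of geldanamycin control wells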
* marks the source's active call; other numbers are inactive results; ? = inconclusive; / = not tested or not shown. Rows were chosen to be rich in hits. Some 2.2% of all compounds tested hit in one or more screens of this group.

SMILES | CSC inhib | Shn3 3UTR inh | Beta cell apopt | PfHsp90 set2 | Calb FLC
COc1ccccc1/C=C1\SC(=S)N(NS(=O)(=O)c2ccccc2)C1=O | 8.9 | -0.1 | -4.8 | -2.8 | 91.1*
CCCCN(C)CCCNC(=O)c1cc(=O)[nH]c2ccc(S(=O)(=O)N3CCCCC3C)cc12 (configuration not stated) | -5.9 | 12.4 | -1.5 | -5.8 | 4.1
Cc1ccc2nc(-c3ccc(NS(C)(=O)=O)cc3)cc(-c3ccccc3)c2c1 | 56.3 | 27.2 | -0.9 | 137.2* | 31.7
Cc1c(C(=O)N(Cc2ccccc2)Cc2cccs2)cnn1-c1ccc(Cl)cc1 | 79.7* | / | / | 104.6* | 9.0
COc1ccc(C(=O)Nc2cc(C(=O)c3ccccc3)c(C)oc2=O)cc1 | -1.6 | -10.2 | / | 117.1* | -1.1
CN(CC#CC1(O)c2ccccc2-c2ccccc21)Cc1ccccc1 | / | -11.4 | -6.6 | -2.1 | 0.2
Cc1ccc(/C(O)=C2/C(=O)C(=O)N(c3ccccn3)C2c2cccc([N+](=O)[O-])c2)cc1 (configuration not stated) | -2.6 | 7.4 | -1.6 | 5.7 | -4.9
O=C(Cn1ncc(Cl)c(Cl)c1=O)c1ccc2c(c1)OCCO2 | 111.6* | 12.0 | 112.6* | -3.2 | /
CCCN1CCc2c(sc(NC(=O)c3ccc(S(=O)(=O)N(C)c4ccccc4)cc3)c2C(=O)NC)C1 | 78.1* | -31.6 | 8.4 | 4.3 | 5.1
Cc1ccc(/C=[N+](/C)[O-])cc1 | -5.8 | -5.8 | -8.1 | 5.2 | -1.1
Cc1ccccc1OCC(=O)Nc1ccccc1N1CCCCC1 | 63.4 | 37.0 | 4.5 | -17.7 | 2.5
Cc1ccc(S(=O)(=O)N2CCC(C(=O)Nc3nnc(C)s3)CC2)cc1 | / | 6.2 | -0.6 | -6.4 | -7.8
Cc1c(C(=O)Nc2cccc(C(F)(F)F)c2)oc2ccc(S(=O)(=O)N3CCOCC3)cc12 | -13.0 | 88.0* | / | 3.3 | /
C/C(=N\NC(=O)c1c(C)nc2ccccn12)c1ccccc1F | -10.2 | 6.1 | 2.6 | -2.9 | -5.8
O=C(N/N=C/C=C/c1ccccc1[N+](=O)[O-])c1cccs1 | 1.7 | -12.3 | 1.6 | 8.3 | -2.8
CCCOc1ccc(N2C(=O)CC(N3CCOCC3)C2=O)cc1 (configuration not stated) | 2.1 | -5.0 | -6.3 | 23.6 | -3.1
COC(=O)/C=C/S(=O)(=O)c1ccc(NC(C)=O)cc1 | 39.6 | 93.3* | 6.6 | 13.0 | -20.0
O=C(Nc1ccnn1C1CCN(Cc2cccc(F)c2F)CC1)C1CCCC1 | 1.6 | -8.0 | -0.5 | -4.7 | -0.2
Cc1ccc(NS(=O)(=O)c2ccc(-c3cnc(C4CC4)o3)cc2)cc1 | 65.2 | 31.4 | 19.4 | -8.4 | 0.6
Cc1cccc(-c2nc(C#N)c(N3CCCCC3)o2)c1 | -2.3 | -9.4 | -1.4 | -6.0 | 13.3
O=S(=O)(c1ccc2c(c1)C(=NO)c1cc(S(=O)(=O)N3CCCCC3)ccc1-2)N1CCCCC1 | 122.1* | 97.7* | 106.4* | / | -14.3
Cc1cnc2c(N)cc(C)c(C)c2c1 | / | 72.3 | / | / | /
CC(C)C(Sc1nc(-c2ccccc2)cc(-c2ccccc2)c1C#N)C(=O)O (configuration not stated) | 47.6 | 11.2 | -0.4 | -9.0 | 87.0*
CC(C)c1ccc(C(C)NC(=S)NC2CCCCC2)cc1 (configuration not stated) | -12.1 | 44.8 | 17.4 | 0.1 | -27.2
Cc1cc(/C=C2/SC(=S)N(c3ccc([N+](=O)[O-])cc3)C2=O)c(C)n1-c1cccnc1 | 27.8 | 77.0 | 105.7* | -13.6 | 43.6
SMILES | CSC inhib | Shn3 3UTR inh | Beta cell apopt | PfHsp90 set2 | Calb FLC
CCCS(=O)(=O)c1c(S(=O)(=O)CCC)c2c(C)cccn2c1C(=O)N/N=C/c1cc(O)cc(O)c1 | 132.5* | 62.0 | 65.4 | -14.2 | 69.1
O=C(Nc1ccc(Nc2ccccc2)cc1)Nc1ccccc1Cl | 100.4* | -66.0 | 10.5 | -14.5 | 8.2
O=[N+]([O-])c1ccc(O)c(/C=N/Nc2ccccn2)c1 | 118.4* | 75.0 | 105.4* | 110.6* | -5.8
O=c1cc(N2CCCCC2)c(-c2ccccc2)nn1Cc1ccc(Cl)cc1 | 102.8* | 17.4 | / | 2.1 | -28.6
O=C(Nc1cccc(F)c1)C1CCCN(S(=O)(=O)c2ccc(-n3cnnn3)cc2)C1 (configuration not stated) | -5.7 | 5.9 | -5.9 | -74.5 | -0.4
Cc1occc1C(=O)Nc1cccc(C(=O)NCc2ccccc2)c1 | -0.5 | 5.6 | 2.9 | / | -3.0
CCN(CC)c1ccc(-c2sc(Nc3ccccc3)n[n+]2-c2ccc(F)cc2)cc1 | 2.3 | -3.9 | 32.4 | -10.2 | 41.5
Cc1cc(N(C)C(=O)c2ccc3c(c2)S(=O)(=O)c2cc(Cl)ccc2C3=O)c(C(F)(F)F)o1 | 3.8 | 3.5 | -6.2 | 19.7 | /
